Measurements taken from PubChem BioAssay AID1159580 (chemical genetic matrix, 2015).
The campaign covered roughly 5,500 compounds. About 2,000 (36%) were called active. Another 18% or so got no clear call; they are omitted. Rule as the data show it: active = normalized growth mostly below about 0.91 (no sharp cut-off); inconclusive = no clear call, values can overlap the other calls; inactive = mostly above about 0.92. Some of the results follow.

Assay: chemical genetic growth profiling, strain panel (AID 1159580);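 also: tested at 20 µM; growth read once vehicle control cultures reached saturation at 30 °C; 1 = growth at the plate median or of vehicle wells; lower values mean less growth of the strain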
Settings: growth OD

Measured: normalized growth

CC[N+]1(C)CCCC(OC(=O)C(O)(c2ccccc2)c2ccccc2)C1 (stereo not given)
inactive: S. cerevisiae deletion strains, locus YJR066W, strain TOR1, stronger effect = lower value 0.954 | S. cerevisiae deletion strains, locus YKL009W, strain mrt4, stronger effect = lower value 1.01 | S. cerevisiae deletion strains, locus YKL068W, stronger effect = lower value 1.01 | S. cerevisiae deletion strains, locus YKL085W, strain MDH1 (second series), stronger effect = lower value 0.994 | S. cerevisiae deletion strains, locus YKL085W, strain MDH1, stronger effect = lower value 0.994 | S. cerevisiae deletion strains, locus YKL160W, strain elf1, stronger effect = lower value 1.01 | S. cerevisiae deletion strains, locus YKL190W, strain CNB1, stronger effect = lower value 1.01 | S. cerevisiae deletion strains, locus YKR001C, strain vps1, stronger effect = lower value 1.02 | S. cerevisiae deletion strains, locus YKR026C, strain gcn3, stronger effect = lower value 1.04 | S. cerevisiae deletion strains, locus YKR091W, strain srl3, stronger effect = lower value 1.02 | S. cerevisiae deletion strains, locus YLL001W, strain dnm1, stronger effect = lower value 1.01 | S. cerevisiae deletion strains, locus YLL026W, stronger effect = lower value 1.02 | S. cerevisiae deletion strains, locus YLL041C, strain sdh2, stronger effect = lower value 1.02 | S. cerevisiae deletion strains, locus YLR027C, strain aat2, stronger effect = lower value 1.01 | S. cerevisiae deletion strains, locus YLR039C, strain RIC1, stronger effect = lower value 1.03 | S. cerevisiae deletion strains, locus YLR058C, strain SHM2, stronger effect = lower value 1.01 | S. cerevisiae deletion strains, locus YLR102C, strain apc9, stronger effect = lower value 1 | S. cerevisiae deletion strains, locus YLR113W, strain HOG1, stronger effect = lower value 1.05 | S. cerevisiae deletion strains, locus YLR221C, strain rsa3, stronger effect = lower value 1.01 | S. cerevisiae deletion strains, locus YLR258W, strain gsy2, stronger effect = lower value 1.02 | S. cerevisiae deletion strains, locus YLR262C, strain YPT6 (second series), stronger effect = lower value 1.02 | S. cerevisiae deletion strains, locus YLR262C, strain YPT6, stronger effect = lower value 1.07 | S. cerevisiae deletion strains, locus YLR268W, strain sec22, stronger effect = lower value 1.01 | S. cerevisiae deletion strains, locus YLR320W, strain mms22, stronger effect = lower value 1.02 | S. cerevisiae deletion strains, locus YLR330W, strain CHS5, stronger effect = lower value 1.01 | S. cerevisiae deletion strains, locus YLR342W, strain FKS1 (second series), stronger effect = lower value 1.03 | S. cerevisiae deletion strains, locus YLR342W, strain FKS1, stronger effect = lower value 1.03 | S. cerevisiae deletion strains, locus YLR357W, strain rsc2, stronger effect = lower value 1.02 | S. cerevisiae deletion strains, locus YLR370C, strain arc18, stronger effect = lower value 1.03 | S. cerevisiae deletion strains, locus YLR371W, strain rom2, stronger effect = lower value 1.01 | S. cerevisiae deletion strains, locus YLR384C, strain iki3, stronger effect = lower value 1.02 | S. cerevisiae deletion strains, locus YLR418C, strain cdc73, stronger effect = lower value 1.03 | S. cerevisiae deletion strains, locus YML016C, strain PPZ1, stronger effect = lower value 1 | S. cerevisiae deletion strains, locus YML032C, strain rad52, stronger effect = lower value 1.02 | S. cerevisiae deletion strains, locus YML120C, strain ndi1, stronger effect = lower value 1.01 | S. cerevisiae deletion strains, locus YML124C, strain tub3, stronger effect = lower value 1.01 | S. cerevisiae deletion strains, locus YMR058W, strain fet3, stronger effect = lower value 1.02 | S. cerevisiae deletion strains, locus YMR078C, strain ctf18, stronger effect = lower value 0.998 | S. cerevisiae deletion strains, locus YMR125W, strain sto1, stronger effect = lower value 1.02 | S. cerevisiae deletion strains, locus YMR129W, stronger effect = lower value 1.03 | S. cerevisiae deletion strains, locus YMR205C, strain PFK2, stronger effect = lower value 1.03 | S. cerevisiae deletion strains, locus YMR223W, strain ubp8, stronger effect = lower value 1.03 | S. cerevisiae deletion strains, locus YMR231W, strain pep5, stronger effect = lower value 1.03 | S. cerevisiae deletion strains, locus YMR263W, strain SAP30, stronger effect = lower value 1.01 | S. cerevisiae deletion strains, locus YMR307W, strain GAS1, stronger effect = lower value 1.1 | S. cerevisiae deletion strains, locus YNL067W, strain RPL9B, stronger effect = lower value 1.01 | S. cerevisiae deletion strains, locus YNL071W, strain lat1, stronger effect = lower value 1.02 | S. cerevisiae deletion strains, locus YNL128W, strain TEP1, stronger effect = lower value 1.03 | S. cerevisiae deletion strains, locus YNL153C, strain GIM3, stronger effect = lower value 0.997 | S. cerevisiae deletion strains, locus YNL183C, strain NPR1, stronger effect = lower value 0.942 | S. cerevisiae deletion strains, locus YNL209W, strain ssb2, stronger effect = lower value 1.02 | S. cerevisiae deletion strains, locus YNL233W, strain BNI4, stronger effect = lower value 1.01 | S. cerevisiae deletion strains, locus YNL248C, strain rpa49, stronger effect = lower value 1.02 | S. cerevisiae deletion strains, locus YNL250W, strain rad50, stronger effect = lower value 1.01 | S. cerevisiae deletion strains, locus YNL271C, strain bni1, stronger effect = lower value 1.03 | S. cerevisiae deletion strains, locus YNL298W, strain CLA4, stronger effect = lower value 1.01 | S. cerevisiae deletion strains, locus YNL307C, strain MCK1, stronger effect = lower value 1.02 | S. cerevisiae deletion strains, locus YNL322C, strain KRE1 (second series), stronger effect = lower value 1.01 | S. cerevisiae deletion strains, locus YNL322C, strain KRE1, stronger effect = lower value 1.01 | S. cerevisiae deletion strains, locus YNR049C, strain mso1, stronger effect = lower value 1.02 | S. cerevisiae deletion strains, locus YNR052C, strain pop2, stronger effect = lower value 1.02 | S. cerevisiae deletion strains, locus YOL006C, strain TOP1, stronger effect = lower value 1 | S. cerevisiae deletion strains, locus YOL012C, strain htz1 0.812 | S. cerevisiae deletion strains, locus YOL147C, strain pex11, stronger effect = lower value 1.01 | S. cerevisiae deletion strains, locus YOR001W, strain rrp6, stronger effect = lower value 1.01 | S. cerevisiae deletion strains, locus YOR061W, strain CKA2, stronger effect = lower value 1.01 | S. cerevisiae deletion strains, locus YOR069W, strain VPS5, stronger effect = lower value 1.01 | S. cerevisiae deletion strains, locus YOR070C, strain gyp1, stronger effect = lower value 1.01 | S. cerevisiae deletion strains, locus YOR080W, strain dia2, stronger effect = lower value 1.01 | S. cerevisiae deletion strains, locus YOR083W, strain WHI5, stronger effect = lower value 1.01 | S. cerevisiae deletion strains, locus YOR106W, strain vam3, stronger effect = lower value 1.02 | S. cerevisiae deletion strains, locus YOR136W, strain idh2, stronger effect = lower value 1.01 | S. cerevisiae deletion strains, locus YOR144C, strain elg1, stronger effect = lower value 1.01 | S. cerevisiae deletion strains, locus YOR184W, strain ser1, stronger effect = lower value 1 | S. cerevisiae deletion strains, locus YOR231W, strain MKK1, stronger effect = lower value 1.03 | S. cerevisiae deletion strains, locus YOR265W, strain rbl2, stronger effect = lower value 1.01 | S. cerevisiae deletion strains, locus YOR270C, strain vph1, stronger effect = lower value 1.1 | S. cerevisiae deletion strains, locus YOR290C, strain snf2, stronger effect = lower value 1.01 | S. cerevisiae deletion strains, locus YOR316C, strain cot1, stronger effect = lower value 1.01 | S. cerevisiae deletion strains, locus YPL051W, strain arl3, stronger effect = lower value 1.01 | S. cerevisiae deletion strains, locus YPL078C, strain atp4, stronger effect = lower value 1.02 | S. cerevisiae deletion strains, locus YPL106C, strain sse1, stronger effect = lower value 1.02 | S. cerevisiae deletion strains, locus YPL240C, strain hsp82, stronger effect = lower value 1.04 | S. cerevisiae deletion strains, locus YPL256C, strain CLN2, stronger effect = lower value 1.04 | S. cerevisiae deletion strains, locus YPR119W, strain clb2, stronger effect = lower value 1.01 | S. cerevisiae deletion strains, locus YPR141C, strain kar3, stronger effect = lower value 1.01 | S. cerevisiae deletion strains, locus YPR163C, strain tif3, stronger effect = lower value 1.01 | S. cerevisiae deletion strains, locus YPR167C, strain met16, stronger effect = lower value 1.01 | S. cerevisiae deletion strains, strain wtn01, stronger effect = lower value 1.01 | S. cerevisiae strains, strain wild type, stronger effect = lower value 1.01
